Experimental data: PubChem BioAssay (NCATS)
Inconclusive results are not listed. Active and inactive are the calls of the source. Unless noted, calls follow the shape of the dose curve; as a rule, active = well fitted curve in either direction with a large enough effect (not every such curve was filed as active); inconclusive = small, poorly fitted or top-dose-only effect, or another doubt; inactive = flat fitted curve, though single readings scatter.

Experiments:
[1] = biological target: Lysosomal acid glucosylceramidase (Homo sapiens) (UniProt P04062); test: Glucocerebrosidase-p2 (AID 348; in the data active = potency below about 10 µM; also: potency is read from the fitted curve at half-maximal effect); conditions: purified GBA, blue fluorogenic substrate, 40 min
In short: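 Normal human glucocerebrosidase (0.2 nM) with blue fluorogenic substrate (80 uM final) in citrate/phosphate pH 5.9 with 10mM sodium taurocholate, 0.01% tween-20; 40 min RT, NaOH/glycine stop; fluorescence Ex 365/Em 440; AC50 from a titration from 0.6 nM upwards.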

[2] = AP1 Signaling Pathway (AID 357); conditions: ME-180 AP-1-bla reporter, EGF-induced, beta-lactamase ratio, 5 h; at 7.69 µM (top of the series) unless noted;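 also: ME-180 reporter cells stimulated with EGF at its EC50 level; % is scaled to controls: 0 for no effect and ±100 for the full control effect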
In short: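 Cells are seeded overnight, exposed to compound titrations and an EC50 level of EGF for 5 hours at 37 °C, then loaded with CCF4 dye for 2.5 hours. Beta-lactamase activity under the AP-1 element is read as a blue/green ratio.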

[3] = Stat Signaling Pathway (AID 446); conditions: ME-180 SIE beta-lactamase reporter, IL-6 stimulated, 5 h; at 7.69 µM (top of the series) unless noted;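 also: ME-180 cervical cancer cells given 40 pM IL-6 alongside compound; SIE-controlled beta-lactamase reporter measured as 460/530 nm FRET emission ratio; % is scaled to controls: 0 for no effect and ±100 for the full control effect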
In short: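 Emission at 460 and 530 nm (excitation 405 nm) reports SIE-controlled beta-lactamase in ME-180 cells. Cells received compound with 40 pM IL-6 for 5 hrs at 37 C; data scaled between 300 pM IL-6 and 125 nM JAK-inhibitor controls.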

[4] = biological target: Glucocorticoid receptor (Homo sapiens) (UniProt P04150); test: GR-GFP Redistribution (AID 450;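 active = compounds whose dose series gives a full or clear partial fitted curve of increased nuclear translocation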; also: potency is read from the fitted curve at half-maximal effect); conditions: U2OS GR-GFP nuclear translocation, laser cytometry, 2 h
[5] = biological target: Glucocorticoid receptor (Homo sapiens) (UniProt P04150); test: GR-EFC Redistribution (AID 451; calls by dose curve; also: potency is read from the fitted curve at half-maximal effect); conditions: CHO-K1 GR-EFC translocation, beta-gal luminescence, 2 h
In short: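 CHO-K1 cells expressing nuclear EA and GR-ED fragments of b-gal; compounds titrated up to 46 uM final, 2 h at 37 C. GR nuclear translocation read as complemented b-gal luminescence after 1 h RT detection.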

[6] = biological target: Mitogen-activated protein kinase 10 (Mus musculus) (UniProt Q61831); test: JNK3 AlphaScreen Assay (AID 530); conditions: JNK3 lysate, c-Jun phosphorylation; series mostly up to 57.1 µM;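 also: kinase came from lysate of stimulated human HepG2 cells; signal reports phosphorylation of biotinylated GST-cJun 1-79 at Ser73 with 10 µM ATP; % is scaled to controls: 0 for no effect and ±100 for the full control effect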
In short: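 HepG2 lysate (IL-1b/TNFa pre-activated) + biotin-GST-cJun 1-79 + anti-pSer73 cJun; cpd titration, 15 min RT; ATP 10 uM start; Tris pH 7.6, MgCl2, DTT, vanadate; beads in EDTA buffer; AlphaScreen.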

[7] = biological target: 3',5'-cyclic-AMP phosphodiesterase 4B (Homo sapiens) (UniProt Q07343); test: qHTS Assay for Inhibitors of PDE-IV (AID 607; active = well fitted activation curve with a large enough effect in the main read-out, with a control signal flat, not every such curve was filed as active; also: % of control where 0% means no effect); conditions: HEK293 ACTOne CNG channel cells, membrane potential fluorescence; series mostly up to 22.9 µM
In short: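 The readout is membrane depolarisation from a cAMP-sensing CNG channel, detected with a potential dye at ex 535/em 590. Cells were HEK293-derived (endogenous PDE-IV) at 1000 cells/well, titrated up to 22.9 uM final.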

[8] = biological target: Cytochrome P450 2C9 (Homo sapiens) (UniProt P11712); test: qHTS Assay for Inhibitors and Substrates of Cytochrome P450 2C9 (AID 883; active = well fitted curve in the direction sought with a large enough effect; an effect the other way counts as inactive or inconclusive; also: potency is read from the fitted curve at half-maximal effect; nearly all actives have a fitted effect of over 60% in size); conditions: recombinant CYP2C9, luciferin-H luminescence, 60 min; series mostly up to 57.1 µM
In short: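 10nM CYP2C9 + 100uM Luciferin-H (=KM), 25mM KPO4; cpd 10 min 37C; NADPH regen, 60 min 37C; stop/detect with P450 Glo-Buffer 20 min; luminescence. Norm. to 57uM sulphaphenazole as full inhibition.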

[9] = biological target: Cytochrome P450 1A2 (Homo sapiens) (UniProt P05177); test: p450-cyp1a2 (AID 410; calls by dose curve; also: potency is read from the fitted curve at half-maximal effect); conditions: recombinant CYP1A2, luciferin-ME demethylation, luminescence; series mostly up to 11.4 µM
In short: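 Read-out is luminescence from luciferin produced by CYP1A2 demethylation of Luciferin-ME (100uM, at Km). Detection reagent stopped the 60 min NADPH-dependent reaction; signals were normalized to 57 uM furafylline.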

[10] = NFAT Signaling Pathway (AID 444); conditions: Jurkat NFAT-bla M1, carbachol, beta-lactamase ratio, 5 h; at 7.69 µM (top of the series) unless noted;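 also: carbachol stimulus at about its EC50 of 1 µM final; % is scaled to controls: 0 for no effect and ±100 for the full control effect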
In short: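 Jurkat cells with NFAT-driven β-lactamase reporter and co-expressed M1 receptor, stimulated with carbachol (final 1 uM, ~EC50), compound titration, 5 h at 37 °C. CCF4 loaded 1 h at RT; 460/530 nm ratio gave %activity and AC50.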

[11] = biological target: Guanine nucleotide-binding protein G(i) subunit alpha-1 (Homo sapiens) (UniProt P63096); test: qHTS Assay for Inhibitors of RGS12 GoLoco Motif Activity (Green Fluorophore) (AID 879; active = well fitted curve in the direction sought with a large enough effect; an effect the other way counts as inactive or inconclusive;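 also: 0% = labeled peptide with Gαi1 and full inhibition = labeled peptide alone without protein; negative values mean loss of peptide binding seen as reduced polarization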); conditions: Galphai1/FITC-RGS12 GoLoco peptide, fluorescence polarization; series mostly up to 57.1 µM
In short: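 A drop in FITC polarization marked displacement of the FITC-tagged RGS12 GoLoco peptide (10 nM) from Gαi1 (50 nM). Compounds were incubated 10 min at room temperature in Tris pH 7.5 buffer containing 150 mM NaCl, 0.1 mM GDP and 0.05% NP40; unlabeled peptide titration served as control.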

[12] = biological target: Cytochrome P450 3A4 (Homo sapiens) (UniProt P08684); test: qHTS Assay for Activators of Cytochrome P450 3A4 (AID 885; active = well fitted curve in the direction sought with a large enough effect; an effect the other way counts as inactive or inconclusive; also: nearly all actives have a fitted effect of over 65% in size); conditions: recombinant CYP3A4, Luciferin-PPXE luminescence, 60 min; series mostly up to 57.1 µM
In short: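 Activators are scored by enhanced luminescence from CYP3A4 conversion of luciferin-PPXE (25uM, equal to KM) to luciferin, after 60 min at RT with an NADPH-regenerating system.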

[13] = qHTS Assay for Identification of Small Molecule Agonists for Thrombopoietin (TPO) Signaling Pathway (AID 917; active = well fitted curve in the direction sought with a large enough effect; an effect the other way counts as inactive or inconclusive; also: % is scaled to controls: 0 for no effect and ±100 for the full control effect); conditions: TPO signaling pathway reporter cells, agonist qHTS; series mostly up to 38.5 µM
In short: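 Luciferase reporter (Glycoprotein IIb promoter) in IL-3-deprived Ba/F3 cells carrying human TPO receptor; compounds co-added with 26 pM TPO, incubated 24 h, 37 C. Steadylite luminescence measured after 10 min.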

[14] = biological target: Muscarinic acetylcholine receptor M1 (Rattus norvegicus) (UniProt P08482); test: qHTS Assay for Antagonists of Acetylcholine Muscarinic M1 Receptor: Measurement of IP-One Response (AID 944; active = well fitted curve in the direction sought with a large enough effect; an effect the other way counts as inactive or inconclusive; also: nearly all actives have a fitted effect of over 75% in size); conditions: CHO-M1 cells, IP-One HTRF, antagonist mode; series mostly up to 46.1 µM
In short: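 Antagonism was measured as loss of carbachol-driven (EC80) IP1 accumulation in CHO cells carrying rat M1, using a homogeneous IP-One TR-FRET kit read at 620 and 665 nm.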

[15] = biological target: Pyruvate kinase (Leishmania mexicana) (UniProt Q27686); test: qHTS Validation Assay for Inhibitors of Leishmania Mexicana Pyruvate Kinase (AID 945; active = well fitted curve in the direction sought with a large enough effect; an effect the other way counts as inactive or inconclusive;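 also: 0% = DMSO only neutral control wells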); conditions: purified L. mexicana pyruvate kinase, enzyme activity, E451W mutant enzyme; series mostly up to 57.5 µM
In short: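 Pyruvate kinase activity of E451W LmPYK (0.2 nM) was followed as ATP output after 1 h at room temperature with 0.5 mM PEP and 0.1 mM ADP, detected by PKLight luminescence.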

[16] = biological target: Pyruvate kinase PKM (Homo sapiens) (UniProt P14618); test: qHTS Assay for Activators of Human Muscle Pyruvate Kinase (AID 954; active = well fitted curve in the direction sought with a large enough effect, not every such curve was filed as active;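 also: 0% = uninhibited enzyme and -100% = no enzyme or full thiadiazolimine inhibition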); conditions: purified human muscle pyruvate kinase, luciferase-coupled luminescence, 1 h; series mostly up to 57.5 µM
In short: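 PKM2, human, >95% pure, 0.1 nM; PEP 0.5 mM (Km), ADP 0.1 mM; 50 mM imidazole pH 7.2, 50 mM KCl, 0.01% Tween 20, 0.05% BSA; 1 h RT; luciferase luminescence readout.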

[17] = qHTS Assay for Identification of Small Molecule Agonists for Hypoxia Response Element Signaling Pathway (AID 914; active = well fitted activation curve with a large enough effect in the signal ratio, with a control signal flat, not every such curve was filed as active; the % refers to the signal ratio; also: % of control where 0% means no effect); conditions: ME-180 (cervical carcinoma) HRE-bla reporter, beta-lactamase ratio, CoCl2, 17 h; active compounds read high
In short: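 Compounds in a titration series were added to ME-180 reporter cells alongside an EC50 level of CoCl2. After 17 hours, beta-lactamase activity was read as the 460nm/530nm emission ratio of CCF4, giving AC50 values.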

Lysosomal acid glucosylceramidase (Homo sapiens), sequence (P04062 whole entry, looked up): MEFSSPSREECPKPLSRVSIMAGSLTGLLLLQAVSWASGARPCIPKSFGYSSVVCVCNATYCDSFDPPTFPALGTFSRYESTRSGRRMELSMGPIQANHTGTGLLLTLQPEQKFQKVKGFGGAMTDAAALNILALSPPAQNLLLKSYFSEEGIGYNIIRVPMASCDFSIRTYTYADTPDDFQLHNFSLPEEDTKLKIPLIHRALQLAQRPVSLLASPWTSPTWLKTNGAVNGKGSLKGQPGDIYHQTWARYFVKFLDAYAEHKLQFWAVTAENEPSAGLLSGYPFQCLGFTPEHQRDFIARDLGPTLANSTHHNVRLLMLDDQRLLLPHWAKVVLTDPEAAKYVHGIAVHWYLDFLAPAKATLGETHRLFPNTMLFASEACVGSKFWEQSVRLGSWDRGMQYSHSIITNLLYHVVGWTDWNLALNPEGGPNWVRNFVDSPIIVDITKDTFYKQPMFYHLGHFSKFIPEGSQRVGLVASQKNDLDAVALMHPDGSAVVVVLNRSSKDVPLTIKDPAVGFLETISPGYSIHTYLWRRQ
Glucocorticoid receptor (Homo sapiens), sequence (P04150 whole entry, looked up, the tested form may be a part): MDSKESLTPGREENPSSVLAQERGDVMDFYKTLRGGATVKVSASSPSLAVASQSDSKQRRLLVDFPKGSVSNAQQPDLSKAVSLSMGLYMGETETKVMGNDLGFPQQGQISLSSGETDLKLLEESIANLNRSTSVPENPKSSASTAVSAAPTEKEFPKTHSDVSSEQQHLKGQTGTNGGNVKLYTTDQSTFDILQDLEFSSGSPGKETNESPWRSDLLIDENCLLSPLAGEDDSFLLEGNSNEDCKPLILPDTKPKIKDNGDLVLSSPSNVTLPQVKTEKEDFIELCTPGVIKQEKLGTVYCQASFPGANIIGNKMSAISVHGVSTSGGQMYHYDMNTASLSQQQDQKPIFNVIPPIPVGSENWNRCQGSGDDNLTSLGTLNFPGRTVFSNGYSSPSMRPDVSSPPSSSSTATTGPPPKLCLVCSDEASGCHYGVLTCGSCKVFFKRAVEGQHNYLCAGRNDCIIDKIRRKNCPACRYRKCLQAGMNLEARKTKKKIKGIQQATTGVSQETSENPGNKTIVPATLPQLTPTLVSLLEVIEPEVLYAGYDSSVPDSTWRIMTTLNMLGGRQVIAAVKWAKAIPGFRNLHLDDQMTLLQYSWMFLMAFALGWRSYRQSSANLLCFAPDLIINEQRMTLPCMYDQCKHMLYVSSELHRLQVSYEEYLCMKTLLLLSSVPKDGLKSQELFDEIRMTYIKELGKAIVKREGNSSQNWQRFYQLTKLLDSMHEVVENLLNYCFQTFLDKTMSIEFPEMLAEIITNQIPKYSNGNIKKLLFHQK
3',5'-cyclic-AMP phosphodiesterase 4B (Homo sapiens), sequence (Q07343 whole entry, looked up): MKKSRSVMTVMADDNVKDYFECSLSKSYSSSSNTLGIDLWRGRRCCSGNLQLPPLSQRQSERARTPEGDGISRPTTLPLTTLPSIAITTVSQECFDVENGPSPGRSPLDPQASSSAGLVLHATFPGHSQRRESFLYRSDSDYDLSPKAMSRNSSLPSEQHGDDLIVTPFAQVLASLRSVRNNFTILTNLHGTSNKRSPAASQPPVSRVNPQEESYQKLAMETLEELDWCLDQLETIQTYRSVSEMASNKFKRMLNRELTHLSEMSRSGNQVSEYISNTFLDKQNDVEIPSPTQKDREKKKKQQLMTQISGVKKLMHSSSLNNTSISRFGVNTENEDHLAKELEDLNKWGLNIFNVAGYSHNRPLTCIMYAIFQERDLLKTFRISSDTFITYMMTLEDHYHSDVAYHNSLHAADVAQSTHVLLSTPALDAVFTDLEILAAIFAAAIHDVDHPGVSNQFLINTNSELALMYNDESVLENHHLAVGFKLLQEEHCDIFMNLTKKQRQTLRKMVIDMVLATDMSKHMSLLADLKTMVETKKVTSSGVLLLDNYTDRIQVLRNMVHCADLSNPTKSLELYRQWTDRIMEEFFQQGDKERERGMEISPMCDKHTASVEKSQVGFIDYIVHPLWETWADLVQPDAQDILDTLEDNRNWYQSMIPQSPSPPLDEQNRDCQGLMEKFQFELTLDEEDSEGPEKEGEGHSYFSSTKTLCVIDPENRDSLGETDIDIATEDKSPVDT
Cytochrome P450 3A4 (Homo sapiens), sequence (P08684 whole entry, looked up): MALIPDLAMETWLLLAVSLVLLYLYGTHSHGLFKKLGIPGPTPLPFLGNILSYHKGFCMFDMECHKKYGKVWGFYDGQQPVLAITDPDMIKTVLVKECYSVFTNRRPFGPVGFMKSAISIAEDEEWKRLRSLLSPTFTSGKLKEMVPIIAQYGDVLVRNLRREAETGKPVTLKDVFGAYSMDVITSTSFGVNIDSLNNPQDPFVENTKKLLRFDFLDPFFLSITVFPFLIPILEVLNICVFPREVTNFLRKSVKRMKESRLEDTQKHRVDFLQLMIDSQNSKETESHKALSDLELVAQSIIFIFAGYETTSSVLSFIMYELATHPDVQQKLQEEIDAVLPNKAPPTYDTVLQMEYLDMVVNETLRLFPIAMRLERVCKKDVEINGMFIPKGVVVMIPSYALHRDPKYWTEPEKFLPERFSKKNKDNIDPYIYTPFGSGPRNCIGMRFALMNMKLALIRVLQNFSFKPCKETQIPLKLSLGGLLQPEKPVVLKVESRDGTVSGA
Muscarinic acetylcholine receptor M1 (Rattus norvegicus), sequence (P08482 whole entry, looked up): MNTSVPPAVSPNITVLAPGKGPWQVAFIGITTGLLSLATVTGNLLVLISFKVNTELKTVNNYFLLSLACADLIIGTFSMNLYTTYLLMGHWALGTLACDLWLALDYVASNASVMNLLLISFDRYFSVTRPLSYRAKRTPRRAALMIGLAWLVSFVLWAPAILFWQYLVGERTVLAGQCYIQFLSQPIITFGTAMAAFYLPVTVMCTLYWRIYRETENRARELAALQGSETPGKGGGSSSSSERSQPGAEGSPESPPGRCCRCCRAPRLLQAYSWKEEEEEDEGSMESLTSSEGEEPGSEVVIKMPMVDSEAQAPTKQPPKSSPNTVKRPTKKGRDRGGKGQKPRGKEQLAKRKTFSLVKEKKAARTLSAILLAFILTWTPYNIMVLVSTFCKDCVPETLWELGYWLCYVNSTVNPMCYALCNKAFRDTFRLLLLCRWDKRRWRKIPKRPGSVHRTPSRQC
Cytochrome P450 2C9 (Homo sapiens), sequence (P11712 whole entry, looked up): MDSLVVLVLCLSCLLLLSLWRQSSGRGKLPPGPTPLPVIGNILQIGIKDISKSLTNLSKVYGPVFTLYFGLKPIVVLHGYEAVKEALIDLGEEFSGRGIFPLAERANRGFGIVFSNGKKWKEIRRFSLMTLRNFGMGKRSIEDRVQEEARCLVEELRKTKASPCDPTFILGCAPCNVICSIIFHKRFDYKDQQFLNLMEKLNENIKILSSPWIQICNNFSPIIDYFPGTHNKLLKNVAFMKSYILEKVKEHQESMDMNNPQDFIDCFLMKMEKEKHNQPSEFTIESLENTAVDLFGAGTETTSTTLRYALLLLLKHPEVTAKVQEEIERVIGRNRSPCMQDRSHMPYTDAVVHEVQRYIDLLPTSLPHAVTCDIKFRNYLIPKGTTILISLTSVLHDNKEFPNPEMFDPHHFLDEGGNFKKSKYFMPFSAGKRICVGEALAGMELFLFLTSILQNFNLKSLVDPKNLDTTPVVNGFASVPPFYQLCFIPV
Pyruvate kinase PKM (Homo sapiens), sequence (P14618 whole entry, looked up): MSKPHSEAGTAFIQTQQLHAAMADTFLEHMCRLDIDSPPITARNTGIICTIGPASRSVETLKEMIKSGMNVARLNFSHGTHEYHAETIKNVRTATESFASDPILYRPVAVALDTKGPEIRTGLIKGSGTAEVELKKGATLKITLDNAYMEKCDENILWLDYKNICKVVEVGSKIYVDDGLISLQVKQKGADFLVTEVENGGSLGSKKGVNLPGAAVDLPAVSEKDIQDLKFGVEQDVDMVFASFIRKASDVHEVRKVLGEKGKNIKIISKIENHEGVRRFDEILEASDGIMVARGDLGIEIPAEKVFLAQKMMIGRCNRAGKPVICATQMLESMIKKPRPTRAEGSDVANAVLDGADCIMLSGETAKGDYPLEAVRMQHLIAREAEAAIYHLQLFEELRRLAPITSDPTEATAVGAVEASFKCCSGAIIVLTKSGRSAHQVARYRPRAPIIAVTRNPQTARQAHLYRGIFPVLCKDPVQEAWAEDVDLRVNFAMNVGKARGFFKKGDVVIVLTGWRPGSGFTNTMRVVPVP
Guanine nucleotide-binding protein G(i) subunit alpha-1 (Homo sapiens), sequence (P63096 whole entry, looked up): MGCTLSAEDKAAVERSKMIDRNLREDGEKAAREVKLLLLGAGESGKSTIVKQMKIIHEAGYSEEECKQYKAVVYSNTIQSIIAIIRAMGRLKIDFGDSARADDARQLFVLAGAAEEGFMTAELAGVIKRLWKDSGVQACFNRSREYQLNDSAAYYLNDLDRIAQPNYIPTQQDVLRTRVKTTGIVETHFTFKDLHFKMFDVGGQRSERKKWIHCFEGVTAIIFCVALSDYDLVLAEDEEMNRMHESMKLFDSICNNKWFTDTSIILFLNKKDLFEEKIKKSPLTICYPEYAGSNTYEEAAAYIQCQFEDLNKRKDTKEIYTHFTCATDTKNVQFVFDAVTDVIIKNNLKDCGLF
Pyruvate kinase (Leishmania mexicana), sequence (Q27686 2-499 E452W): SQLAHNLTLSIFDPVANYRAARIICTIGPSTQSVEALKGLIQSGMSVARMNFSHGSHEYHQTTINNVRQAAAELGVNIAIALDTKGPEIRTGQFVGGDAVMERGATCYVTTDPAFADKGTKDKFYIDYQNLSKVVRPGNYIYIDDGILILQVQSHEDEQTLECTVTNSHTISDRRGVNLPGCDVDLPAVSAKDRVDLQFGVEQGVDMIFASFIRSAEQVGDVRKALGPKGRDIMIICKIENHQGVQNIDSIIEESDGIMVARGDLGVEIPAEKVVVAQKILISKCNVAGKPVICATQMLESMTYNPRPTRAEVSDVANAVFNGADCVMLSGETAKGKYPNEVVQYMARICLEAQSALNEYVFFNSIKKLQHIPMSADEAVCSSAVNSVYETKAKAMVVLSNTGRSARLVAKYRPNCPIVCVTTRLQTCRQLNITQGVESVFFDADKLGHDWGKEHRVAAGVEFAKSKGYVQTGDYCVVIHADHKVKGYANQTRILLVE

O=C(O)C(O)(c1ccc(-c2ccccc2)cc1)c1ccc(-c2ccccc2)cc1
active: Potency [8] 3.16 µM
inactive: Potency [1] > 11.4 µM | activity change, negative = inhibition [2] -25.7% | activity, negative = inhibition [3] -5.5% | Potency [4] > 46 µM | Potency [5] > 9.22 µM | activity change, negative = inhibition [6] 1.15% [at 11.4 µM] | outcome [7]

COc1ccc2c(c1O)-c1cccc3c1[C@H](C2)N(C)CC3
inactive: activity change, negative = inhibition [2] -2.14% [at 38 µM] | activity change, negative = inhibition [10] -9.88% [at 38 µM] | activity, negative = inhibition [3] 28.1% [at 38 µM] | Potency [4] > 46 µM | Potency [5] > 46 µM | Potency [6] | outcome [7] | outcome [11] | Potency [12] | outcome [13] | Potency [14] | outcome [15] | outcome [16]
active: Potency [9] 3.98 µM

O=c1[nH]cnc2[nH]cc(CN3CCCCC3)c12
inactive: Potency [1] > 11.4 µM | activity change, negative = inhibition [2] 2.74% | activity change, negative = inhibition [10] 3.17% | activity change, negative = inhibition [6] 0.447% [at 11.4 µM] | outcome [7]

O=C(c1ccccc1)[C@H]1[C@H](c2ccccc2[N+](=O)[O-])N1C1CCCCC1 (stereo not given in full)
inactive: Potency [1] > 11.4 µM | Potency [4] > 46 µM | Potency [5] > 9.22 µM | activity change, negative = inhibition [6] -6.49% [at 11.4 µM] | outcome [7] | activity change, positive = activation [12] -50.5% [at 11.4 µM]

Cc1ccc(S(=O)(=O)O[C@H]2CN3CCC2CC3)cc1
inactive: Potency [1] > 11.4 µM | activity change, negative = inhibition [2] 10.6% | activity, negative = inhibition [3] -1.72% | Potency [4] > 46 µM | Potency [5] > 9.22 µM | activity change, negative = inhibition [6] 5.42% [at 11.4 µM] | outcome [7]

C[C@@H]1[C@H]2C=C[C@@H]1[C@@H](c1c3ccc(=O)c(O)c-3oc3c(O)c(O)ccc13)[C@@H]2C(=O)O
inactive: Potency [1] > 11.4 µM | activity change, negative = inhibition [2] -14.3% | activity change, negative = inhibition [10] 3.07% | Potency [4] > 46 µM | Potency [5] > 9.22 µM | outcome [7]

O=[As](O)(O)c1ccc(Cc2ccc([As](=O)(O)O)cc2)cc1
active: activity change, negative = inhibition [10] -132%
inactive: Potency [1] > 11.4 µM | activity, negative = inhibition [3] -5.31% | Potency [4] > 46 µM | Potency [5] > 9.22 µM | activity change, negative = inhibition [6] -5.31% [at 11.4 µM] | outcome [7]

O=C(O)[C@H]1C2c3ccccc3C(c3ccccc32)[C@@H]1C(=O)NCC1CC1
inactive: Potency [1] > 11.4 µM | activity change, negative = inhibition [2] 1.37% | activity change, negative = inhibition [10] -3.96% | Potency [4] > 46 µM | activity change, negative = inhibition [6] 2.32% [at 11.4 µM] | outcome [7] | activation [17] -0.158%
